From PubChem BioAssay AID588405 (Sanford-Burnham Center for Chemical Genomics, 2011)
Hit rate of the full screen: of about 360,000 compounds, about 6,200 (1.7%) were called active. The full list was thinned out, with actives kept by preference. Values without a mark were called inactive.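 The calls were made as follows: active = inhibition of at least 50% at 20 µM; inactive = the rest.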

Assay: Peg3 promoter-driven luciferase inhibitors, primary screen, cell-based, HeLa, luciferase luminescence (AID 588405)
Conditions: HeLa PEG-Prom luciferase reporter, overnight, at 20 µM, hits give high values

Row | SMILES | inhibition
1 | COc1cc(C(O)c2nc(-c3cnn(C)c3)cs2)ccc1F (stereo not given) | 9.83%
2 | CCc1ccc(OC2(C)CCN(CCOc3ccc(C)cc3)C2)cc1 (stereo not given) | 15.4%
3 | OC[C@@H]1CN(C2CCCC2)C[C@H](n2cnc3c(NC4CCC4)ncnc32)O1 | 4.02%
4 | CN(C)c1ccc(C2N(C)C(=O)c3ccccc3N2C)cc1 (stereo not given) | 17.6%
5 | CC(C)Nc1nc(NCCOc2ccccc2Cl)c2sccc2n1 | 34.3%
6 | COc1ccc(Nc2nc(-c3cccnc3)nc3ccccc23)cn1 | 53.5% (active)
7 | CCCCNc1c(-c2ccc(OC)c(Sc3ccc(OC)cc3)c2)nc2ccc(Cl)cn12 | -44%
8 | CCCOc1ccc(Cl)cc1Nc1nc(NCCO)nc(N2CCCC2)n1 | 9.9%
9 | CC1(C)Cc2nc3sc4c(SCC(=O)NC(c5ccccc5)c5ccccc5)ncnc4c3cc2CO1 | -23%
10 | CCS(=O)(=O)N1CCC(N2CCN(c3ccccc3)CC2)CC1 | 52% (active)
11 | OCCc1ccc(NCCc2ccco2)cc1 | -123%
12 | O=C(NCC12CC3CC(C1)CC(CNC(=O)N1CCCC1)(C3)C2)N1CCCC1 | 18.2%
13 | COc1ccc(NS(=O)(=O)c2cc3c(cc2C)N(C(C)=O)CCO3)cc1 | 9.24%
14 | OC(c1cc(Cl)cc(Cl)c1)c1ncc(-c2ccccc2C(F)(F)F)[nH]1 (stereo not given) | 35.8%
15 | N#Cc1cccc(NC(=O)COC(=O)c2ccccc2C(=O)c2ccc(Cl)c([N+](=O)[O-])c2)c1 | 108% (active)
16 | Cc1c(C(=O)NCC2CC2)sc(=O)n1Cc1cccc(F)c1 | -1.67%
17 | O=C(Nc1cc(Br)ccc1F)c1nc[nH]c1C(=O)NCc1ccccc1 | 2.41%
18 | O=C(CSc1nc(=O)n2ccccc2n1)Nc1ccc2c(c1)OCCO2 | -14.4%
19 | COc1cccc(-c2cnc3c(NC(C)=O)cc(-c4cc(F)ccc4OC)cn23)c1 | 23.8%
20 | Cc1ccc(S(=O)(=O)N(C)C)cc1NC(=O)c1ccc(-n2cncn2)c([N+](=O)[O-])c1 | 6.01%
21 | CCc1nc2c(OCC(=O)C(C)(C)C)cccn2c1N(C)C(=O)c1ccccc1F | -3.25%
22 | CS(=O)(=O)N1CCC(C(=O)N2CCN(c3ccccc3)CC2)CC1 | 8.23%

Row | SMILES | inhibition
23 | S=C(NCCCc1cnc[nH]1)NCCCN(Cc1ccc(Cl)c(Cl)c1)c1ccc(Br)cn1 | 98.4% (active)
24 | O=C1c2ccccc2C(c2nc3ccccc3[nH]2)N1c1ccccc1 (stereo not given) | 2.93%
25 | C=C(C)C(=O)O[C@H]1C/C(C)=C\C(=O)/C=C(\C)[C@H](O)[C@@H]2OC(=O)C(=C)[C@@H]21 | 94.4% (active)
26 | COc1ccc(C(=O)N2CCCCC2c2cc(C(=O)Nc3ccc(F)c(Cl)c3)no2)cc1 (stereo not given) | 11.5%
27 | COc1ccccc1-n1c(SCC(=O)Nc2cccc(C(=O)O)c2)nnc1-c1ccccc1O | -4.09%
28 | CC(C)CCNC(=O)c1[nH]c(C(F)(F)F)nc1-c1ccccc1 | 11.4%
29 | COc1ccc(S(=O)(=O)N2CCCCC2)cc1NC(=O)c1cc([N+](=O)[O-])ccc1N1CCOCC1 | 13.5%
30 | CCc1nc2c(OCCc3cccc(OC)c3)cccn2c1N(C)C(=O)c1ccc(C)cc1 | 5.31%
31 | O=C1C=CC(=O)N1c1ccc(N2CCCCC2)cc1 | 108% (active)
32 | Cc1ccc(-n2c(-c3ccc(Cl)cc3)n[nH]c2=S)cc1 | 17.7%
33 | CC1CC(=S)Nc2ccccc2N1Cc1ccccc1 (stereo not given) | 55.4% (active)
34 | CCCNC(=O)c1cc(C2CCCN(C(=O)c3ccc4c(c3)CCO4)C2)on1 (stereo not given) | 11%
35 | CC(=O)N1CC(C)c2scc(C)[n+]2-c2ccccc21 (stereo not given) | 5.89%
36 | CCC1(C)Cc2c(sc3nnn(CC(=O)Nc4ccc(Cl)cc4)c(=O)c23)CO1 (stereo not given) | 11.2%
37 | COc1ccccc1-c1c(C#N)c(N)nc2c1CCC2 | 8.52%
38 | COc1cc(/C=C/c2ccc(/C=C/c3cc(OC)c(OC)c(OC)c3)cc2)cc(OC)c1OC | 61.8% (active)
39 | O=C(Nc1ccc(Cl)c(C(F)(F)F)c1)C1Cc2c(-c3ccccc3Oc3ccccc3)ccnc2O1 (stereo not given) | 26.9%
40 | CN(C)S(=O)(=O)c1cccc(C(=O)OCC(=O)N2CCCC2=O)c1 | -2.53%
41 | CCN1CCN(CCNC(=O)c2ccc(/C=C3/Sc4ccccc4N(Cc4cccc(C)c4)C3=O)cc2)CC1 | 103% (active)
42 | CCCCNc1c(-c2cccc(Sc3ccc(OC)cc3)c2)nc2ccccn12 | 92.9% (active)
43 | Cc1ccc(C(=O)N2CC(=O)Nc3ccc(F)cc3C2c2ccc(F)cc2)cc1 (stereo not given) | 17.9%
44 | Cc1ccc(C(O)c2ncc(-c3ccccc3F)[nH]2)cc1F (stereo not given) | -67.5%

Row | SMILES | inhibition
45 | CCn1cc(CN2CCC(C(=O)Nc3cccc(-c4cccc(Cl)c4)c3)CC2)cn1 | 54.4% (active)
46 | CC1(C(=O)Nc2cccc(Oc3ccccc3)c2)CCN1Cc1ccccc1Cl (stereo not given) | 18.7%
47 | Cc1ccsc1C(=O)OCC(=O)NCCc1ccccc1 | -156%
48 | CCCCNC(=O)c1nc(C2CCN(S(=O)(=O)c3ccc(F)c(F)c3)CC2)oc1-c1cccc(C(F)(F)F)c1 | 13.3%
49 | CCC(C)N(C(=O)CSc1nnnn1-c1ccccc1OC)C1CCS(=O)(=O)C1 (stereo not given) | 6.27%
50 | CC(=O)C12CC(C)=C(C)CC1CC1C3CCC4=CC(=O)CCC4(C)C3CCC12C (stereo not given) | 14%
51 | Cc1nc(C(F)(F)F)ccc1C(=O)N1CCC1(C)C(=O)NS(=O)(=O)c1ccc(F)cc1F (stereo not given) | -1.89%
52 | CC(C)Oc1cc(F)ccc1-c1cc(C(=O)Nc2cccc(Cl)c2)[nH]n1 | -14.2%
53 | COC(=O)c1ccc(/C=C2/C(=O)Oc3ccccc32)cc1 | 11.1%
54 | CSc1ncnc2c1ncn2CCCNCC1CCCCC1 | -12.2%
55 | COc1ccc(NC(=O)N(C)C[C@@H]2OCc3cn(nn3)CCCC(=O)N([C@H](C)CO)C[C@H]2C)c(OC)c1 | -5.47%
56 | CCCc1nc(NCc2ccc3c(c2)OCO3)c2nnn(Cc3ccccc3Cl)c2n1 | 1.34%
57 | CC(=O)N(CN1C(=O)C2CC=CCC2C1=O)c1cccc(Cl)c1 (stereo not given) | 12%
58 | CC(=O)Nc1cc(-c2ccccc2F)cn2c(-c3cccc(C(F)(F)F)c3)cnc12 | 25%
59 | COc1ccc(C)cc1NC(=O)CCS(=O)(=O)c1cccc2nonc12 | -14.4%
60 | COc1ccccc1OCC(=O)OCn1c(SC)nnc(C)c1=O | 14.2%
61 | COc1ccccc1-n1nnnc1SCC(=O)NC(=O)Cc1ccccc1 | 3.09%
62 | Cc1ccsc1C(=O)OCC(=O)Nc1cccc(F)c1 | -227%
63 | OC[C@@H]1CN(Cc2ccc(F)cc2)C[C@H](n2cnc3c(NC4CCCC4)ncnc32)O1 | 12.2%
64 | CC1(C(=O)Nc2ccc3c(c2)OCCO3)CCN1C(=O)Cc1cc(F)ccc1F (stereo not given) | 2.13%
65 | CC(=O)N1CCN(S(=O)(=O)c2ccc(C)c([N+](=O)[O-])c2)C1C(C)C (stereo not given) | 9.74%
66 | Nc1nonc1-n1nnc(C(=O)N/N=C/c2cc(Br)ccc2O)c1CSC1=NCCS1 | 56.4% (active)

Row | SMILES | inhibition
67 | O=C(Nc1ccc(Cl)cc1)c1csc([C@H]2C[C@H](O)[C@@H](CO)O2)n1 | -232%
68 | COc1cccc(CNc2nc3cc(-c4csc5ccccc45)sc3c(=O)n2C)c1 | -0.35%
69 | Cc1cc(C)c2[nH]c(=O)c(CN(Cc3ccccc3)C(=S)NCCCN(C)C)cc2c1 | 66.4% (active)
70 | COc1ccc(NC(=O)CN2C(=O)NC(C)(c3ccccc3)C2=O)cn1 (stereo not given) | 1.66%
71 | COc1cccc2c1C(=O)c1c(O)c3c(c(O)c1C2=O)CC(O)(C(C)=NNC(=O)c1ccc(Cl)c(Cl)c1)CC3OC1CC(N)C(O)C(C)O1 (stereo not given) | 98.3% (active)
72 | Fc1ccccc1COc1ccccc1CNCc1ccncc1 | 18.9%
73 | CCCCNC(=O)C(C)N(CCN(C)C)C(=O)CCCN1C(=O)NC(c2ccc(Cl)cc2)C(C(=O)OCc2ccccc2)=C1C (stereo not given) | 92.9% (active)
74 | O=C(O)C1=CCCN(CCON=C(c2ccccc2)c2ccccc2)C1 | -3.93%
75 | O=c1c([N+](=O)[O-])cccn1Cc1ccc(F)cc1Cl | 56.1% (active)
76 | Nc1cccc(S(=O)(=O)Nc2ccc(SC(F)F)cc2)c1 | 8.83%
77 | CC(Sc1nnc(C2CC2)n1C1CC1)C(=O)Nc1ccc(C(N)=O)cc1 (stereo not given) | 0.86%
78 | CCOC(=O)C(=Cc1ccccc1OC)C(=O)OCC | 33.3%
79 | O=C(Nc1ccc(OCCO)cc1)c1csc([C@H]2C[C@H](O)[C@@H](CO)O2)n1 | 14.9%
80 | CC(=O)NC(c1ccccc1)c1nc(-c2cccc(C(C)C)c2)cs1 (stereo not given) | 4.34%
81 | Cc1ccc2nc(-c3ccco3)c(Cc3cccc(Cl)c3)n2c1 | -203%
82 | O=C(COC(=O)c1ccncc1)c1ccccc1 | 3.29%
83 | CCS(=O)(=O)N1CCC(C(=O)N2CCN(c3ccccc3)CC2)CC1 | -2.59%
84 | CCC(C)Cn1c(O)cc2nn(-c3nc4ccccc4s3)c(=O)c-2c1C (stereo not given) | 96.7% (active)
85 | O=C(N/N=C\c1ccc(Br)cc1)c1ccc(Cn2cccn2)o1 | -62.6%
